Data as given in PubChem BioAssay.
The source made the active and inactive calls.

Key:
[1] = compound effects on differentiated 3T3-L1 adipocyte viability – cell-based, 3T3-L1 adipocytes, calcein-AM fluorescence, 48 h, basal, profiling panel (AID 1163); details: 3T3-L1 adipocytes viability, higher = more signal
[2] = compound effects on hepatocellular carcinoma cell viability – HepG2, calcein-AM fluorescence, 48 h, basal, profiling panel (AID 1164); details: higher = more signal
[3] = compound effects on multiple myeloma cell viability – MM1S, calcein-AM fluorescence, 48 h, basal, profiling panel (AID 1165); details: higher = more signal;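 further: viability of MM1S multiple myeloma cells under basal unstimulated conditions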
[4] = calcein-AM signal in unstimulated myeloma cells – cell-based, calcein-AM fluorescence, 48 h, PK04 Diversity Set, profiling panel (AID 1166); details: RPMI8226 myeloma viability, higher = more signal;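 further: cells grown under basal conditions without added stimulus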
[5] = JC-1 mitochondrial signal, unstimulated HepG2 cells – cell-based, JC-1 fluorescence, 24 h, 100 nL compound, profiling panel (AID 1167); details: HepG2 mitochondrial potential, higher = more signal
[6] = JC-1 mitochondrial signal, unstimulated adipocytes – cell-based, JC-1 fluorescence, 3T3-L1 adipocytes, 24 h, 100 nL compound, profiling panel (AID 1168); details: JC-1 mitochondrial fluorescence, higher = more signal, called active from +8 up or from −8 down
[7] = JC-1 mitochondrial signal, unstimulated myeloma cells – cell-based, JC-1 fluorescence, RPMI8226, 24 h, 100 nL compound, profiling panel (AID 1169); details: JC-1 mitochondrial potential fluorescence, higher = more signal
[8] = JC-1 mitochondrial signal, unstimulated MM1S myeloma – cell-based, JC-1 fluorescence, 24 h, 100 nL compound, profiling panel (AID 1170); details: MM1S mitochondrial potential, higher = more signal
[9] = resazurin metabolic signal in A549 cells – cell-based, resazurin fluorescence, 24 h, PK04 Diversity Set, profiling panel (AID 1171); details: A549 viability, higher = more signal, called active from +8 up or from −8 down
[10] = resazurin metabolic signal in HepG2 cells – cell-based, resazurin fluorescence, 24 h, PK04 Diversity Set, profiling panel (AID 1172); details: HepG2 viability, higher = more signal
[11] = budding yeast growth changes without added modifier – OD600, strain BY4716, 24 h, basal condition, primary screen (AID 1173); details: S. cerevisiae BY4716 growth, OD600, 24 h; higher = more signal, called active from +8 up or from −8 down
[12] = viability profiling in MM1S myeloma cells – cell-based, resazurin fluorescence, basal, 24 h, PK04 Diversity Set, profiling panel (AID 1174); details: higher = more signal, called active from +8 up or from −8 down
[13] = target: Dihydroorotate dehydrogenase (quinone), mitochondrial (Plasmodium falciparum (isolate 3D7)) (UniProt Q08210); experiment: inhibition of P. falciparum DHODH – biochemical, C-terminal His tag, absorbance 600 nm, primary screen (AID 1175); details: PfDHODH enzyme, DCIP absorbance 600 nm; higher = more signal, called active from +8 up or from −8 down;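 further: recombinant parasite enzyme with a five histidine tag at its C terminus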
Sequence of Dihydroorotate dehydrogenase (quinone), mitochondrial (Plasmodium falciparum (isolate 3D7)) (Q08210 whole entry, looked up): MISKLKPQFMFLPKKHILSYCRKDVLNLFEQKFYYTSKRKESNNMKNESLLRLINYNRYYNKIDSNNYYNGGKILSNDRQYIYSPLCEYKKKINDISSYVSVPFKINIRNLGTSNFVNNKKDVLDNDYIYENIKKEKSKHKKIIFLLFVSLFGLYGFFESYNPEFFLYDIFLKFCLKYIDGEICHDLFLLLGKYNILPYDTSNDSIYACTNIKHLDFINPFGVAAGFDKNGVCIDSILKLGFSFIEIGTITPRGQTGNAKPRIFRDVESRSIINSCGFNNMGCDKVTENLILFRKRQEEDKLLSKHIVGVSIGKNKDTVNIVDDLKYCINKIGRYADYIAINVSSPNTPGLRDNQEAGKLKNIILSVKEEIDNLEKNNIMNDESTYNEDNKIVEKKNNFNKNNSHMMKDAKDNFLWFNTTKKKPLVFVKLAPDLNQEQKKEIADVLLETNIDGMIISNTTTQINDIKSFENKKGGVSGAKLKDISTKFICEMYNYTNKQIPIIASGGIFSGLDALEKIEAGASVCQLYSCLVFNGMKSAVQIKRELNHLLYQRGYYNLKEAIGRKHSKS

[14] = growth modulation of vineyard yeast isolate – strain RM11-1a, OD600, basal, 24 h, primary screen (AID 1177);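 further: cultures grown under basal conditions with no added stressor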; details: S. cerevisiae RM11-1a growth, OD600, 24 h; higher = more signal, called active from +8 up or from −8 down
[15] = growth of efflux-deficient E. coli DRC39 – strain DRC39, OD650, 24 h, E. coli filamentation inducers, primary screen (AID 1178);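 further: growth measured as culture turbidity by optical density at 650 nm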; details: E. coli DRC39 acrAB, higher = more signal, called active from +8 up or from −8 down
[16] = growth of efflux-deficient E. coli DRC39 – strain DRC39, OD650, 48 h, E. coli filamentation inducers, primary screen (AID 1179);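 further: screen aims at cell division blockers that make cells filament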; details: E. coli DRC39 delta-acrAB growth, higher = more signal, called active from +8 up or from −8 down
[17] = viability profiling in RPMI8226 myeloma cells – cell-based, resazurin fluorescence, basal, 24 h, PK04 Diversity Set, profiling panel (AID 1180); details: higher = more signal;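 further: RPMI8826 multiple myeloma cell line at 5000 cells per well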
[18] = target: E3 ubiquitin-protein ligase XIAP (Homo sapiens) (UniProt P98170); experiment: small molecules binding XIAP protein – biophysical, small-molecule microarray, fluorescence 635 nm, primary screen (AID 1181); details: higher = more signal;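 further: score merges 667 nm emission and signal to noise over triplicate slides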
Sequence of E3 ubiquitin-protein ligase XIAP (Homo sapiens) (P98170 whole entry, looked up, the tested form may be a part): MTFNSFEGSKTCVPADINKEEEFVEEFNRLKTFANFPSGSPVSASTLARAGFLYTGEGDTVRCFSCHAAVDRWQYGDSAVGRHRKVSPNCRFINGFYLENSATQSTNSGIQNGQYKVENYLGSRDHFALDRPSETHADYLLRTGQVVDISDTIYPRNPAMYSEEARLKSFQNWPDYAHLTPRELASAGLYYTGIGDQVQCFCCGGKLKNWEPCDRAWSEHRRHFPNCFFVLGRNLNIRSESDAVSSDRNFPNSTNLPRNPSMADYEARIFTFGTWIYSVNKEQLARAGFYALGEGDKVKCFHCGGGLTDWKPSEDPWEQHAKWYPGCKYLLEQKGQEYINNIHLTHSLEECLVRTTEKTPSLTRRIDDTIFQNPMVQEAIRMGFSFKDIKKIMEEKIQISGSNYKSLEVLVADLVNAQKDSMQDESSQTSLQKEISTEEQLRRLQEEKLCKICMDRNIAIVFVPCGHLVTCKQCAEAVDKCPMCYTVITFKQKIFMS

[19] = tested on: XIP peptide (Xip251-270) binding; experiment: XIP fragment 251-270 binding compounds – biochemical, small-molecule microarray, fluorescence 635/667 nm, 0.1 µg/mL protein, primary screen (AID 1182); details: fluorescent protein binding, 635 nm, higher = more signal, called active from +8 up or from −8 down
[20] = tested on: XIP peptide (Xip251-270); experiment: compounds binding XIP fragment 251-270 – biochemical, small-molecule microarray, fluorescence 635/667 nm, 0.5 µg/mL protein, primary screen (AID 1183); details: fluorescence 635 nm, higher = more signal

| Compound | z-score [1] | z-score [2] | z-score [3] | z-score [4] | z-score [5] | z-score [6] | z-score [7] | z-score [8] | z-score [9] | z-score [10] | z-score [11] | z-score [12] | composite z-score [13] | z-score [14] | z-score [15] | z-score [16] | z-score [17] | composite z-score [18] | composite z-score [19] | composite z-score [20] |
| --- | --- | --- | --- | --- | --- | --- | --- | --- | --- | --- | --- | --- | --- | --- | --- | --- | --- | --- | --- | --- |
| Cc1ccc(S[C@]2(C(=O)NC3CC3)CC(=O)N(Cc3ccccc3C(F)(F)F)[C@@H]2c2ccc(CO)cc2I)cc1 | 0.421 | -0.4 | -2.65 | -2.11 | 1.44 | 0.525 (inactive) | -0.513 | -0.93 | 0.149 (inactive) | 0.436 | -8 (inactive) | -1.93 (inactive) | -2.6 (inactive) | -2.07 (inactive) | 0.413 (inactive) | 0.303 (inactive) | -1.84 | -0.29 | 0.0437 (inactive) | -0.811 |
| COCCOC(=O)N1C(=O)[C@@]2(c3ccccc31)[C@H](C(=O)Nc1nc3ccccc3s1)[C@H]1C(=O)O[C@H](c3ccccc3)[C@H](c3ccccc3)N1[C@@H]2c1ccc(O)cc1 | 0.471 | -1.49 | -3.26 | -3.76 | -3.44 | 1.01 (inactive) | -1.05 | -1.87 | 0.35 (inactive) | 0.148 | 2.4 (inactive) | -1.22 (inactive) | -2.63 (inactive) | 4.4 (inactive) | 1.23 (inactive) | 1.84 (inactive) | -0.898 | -0.0025 | 1.03 (inactive) | 0.748 |
| COCCCN1C(=O)[C@@]2(Cc3ccccc31)c1ccccc1C(=O)N(Cc1ccccc1Cl)[C@H]2c1ccc(CO)cc1 | -0.414 | 0.0836 | 0.712 | 0.485 | 1.58 | 1.33 (inactive) | 0.15 | 0.828 | -0.306 (inactive) | -0.384 | -0.846 (inactive) | 0.686 (inactive) | -12.4 (active) | -0.921 (inactive) | 0.56 (inactive) | 0.891 (inactive) | 0.902 | -0.0699 | -0.31 (inactive) | 0.107 |
| COCCCNC(=O)[C@@]1(Cc2ccccc2)N=C(c2ccc(OCCCO)cc2)O[C@H]1c1ccccc1N=[N+]=[N-] | 1.95 | -0.121 | -1.67 | -4.02 | 1.12 | 2.93 (inactive) | -1.1 | -0.433 | -1.83 (inactive) | 0.357 | 0.346 (inactive) | -1.13 (inactive) | 1.37 (inactive) | 2.42 (inactive) | 1.22 (inactive) | 0.18 (inactive) | -2.12 | 0.085 | 0.619 (inactive) | -0.473 |
| C=C(C(=O)CC[C@H](OC(C)=O)c1ccc(CO)o1)C(C)C | 2.11 | -1.14 | -2.73 | -0.639 | 0.672 | 2.3 (inactive) | -0.378 | 0.548 | -0.158 (inactive) | 0.0204 | -0.273 (inactive) | 0.0516 (inactive) | -0.969 (inactive) | -0.487 (inactive) | 1.63 (inactive) | 0.359 (inactive) | 0.739 | 0.0028 | 2.48 (inactive) | -0.365 |
| COc1ccc([Si](C)(C)[C@H]2[C@H](CC(=O)N(CCO)Cc3ccccc3)O[C@@]3(C(=O)N(Cc4ccc(N5CCC5=O)cc4)c4ccccc43)[C@@H]2C)cc1 | 0.816 | -0.861 | -1.22 | -3.56 | 0.197 | 1.44 (inactive) | -0.995 | 0.233 | -1.1 (inactive) | 0.0408 | -0.344 (inactive) | -1.3 (inactive) | -0.983 (inactive) | 1.73 (inactive) | 1.61 (inactive) | 1.46 (inactive) | -1.97 | -0.0948 | 2.44 (inactive) | 0.365 |
| CCCCCN1CC=CC23O[C@@H]4/C=C\CCC(C)OC(=O)C4[C@H]2C(=O)N(CCO)[C@@H]3C1=O (stereo not given in full) | 2.4 | 0.277 | 2.91 | -0.245 | 0.419 | 1.74 (inactive) | 0.791 | 1.17 | 0.095 (inactive) | 0.355 | -0.734 (inactive) | 1.32 (inactive) | 0.0255 (inactive) | 0.121 (inactive) | 1.34 (inactive) | 1.11 (inactive) | 1.22 | 0.272 | 0.642 (inactive) | -0.927 |
| O=C(NC1CC1)[C@@H]1c2ccccc2C(=O)N(Cc2ccccc2C(F)(F)F)[C@H]1c1ccc(CO)cc1 | 1.59 | 0.0356 | -0.124 | 0.702 | 1.26 | 0.387 (inactive) | -0.0417 | 0.65 | 1.99 (inactive) | 0.187 | -0.844 (inactive) | 1.55 (inactive) | 0.209 (inactive) | -0.615 (inactive) | 0.487 (inactive) | -0.152 (inactive) | 1.98 | -0.0848 | 0.62 (inactive) | 0.618 |
